Assay results from PubChem BioAssay AID492947 (National Center for Advancing Translational Sciences (NCATS), 2010).
Screen size: about 330,000 compounds; about 80 (0.02%) were called active. Calls come from the whole dose curve; as a rule, active = well fitted activation curve with a large enough effect; inconclusive = small, poorly fitted or top-dose-only effect; inactive = flat fitted curve, though single readings scatter. Only a selection was taken, and actives are over-represented in it overall. Square brackets hold non-standard residues; d marks the D form. Peptide text beside a SMILES is read from it. * marks the point of attachment. PhAc = O=C(Cc1ccccc1)*

molecular target: Beta-2 adrenergic receptor (Homo sapiens) (UniProt P07550); test: qHTS assay of beta-arrestin-biased ligands of beta2-adrenergic receptor; settings: beta-arrestin recruitment to beta2AR, cell-based reporter; series mostly up to 46.1 µM; activation: at the top concentration;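 note: 0% = DMSO controls and full agonism = EC100 isoproterenol or metaproterenol; nearly all actives have a fitted effect of over 65% in size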
Sequence (P07550 whole entry, looked up): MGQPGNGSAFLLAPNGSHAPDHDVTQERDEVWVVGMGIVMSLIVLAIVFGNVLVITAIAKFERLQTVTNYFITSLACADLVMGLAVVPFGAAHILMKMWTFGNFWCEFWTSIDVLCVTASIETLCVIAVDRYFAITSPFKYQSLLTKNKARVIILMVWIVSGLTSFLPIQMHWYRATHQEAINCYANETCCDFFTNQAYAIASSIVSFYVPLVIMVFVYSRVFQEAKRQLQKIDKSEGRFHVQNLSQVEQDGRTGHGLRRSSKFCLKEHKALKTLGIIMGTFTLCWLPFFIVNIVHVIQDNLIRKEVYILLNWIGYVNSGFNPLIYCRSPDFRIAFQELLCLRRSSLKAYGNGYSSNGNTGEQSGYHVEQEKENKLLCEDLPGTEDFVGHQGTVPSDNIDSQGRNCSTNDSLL
Source text: NIH Molecular Libraries Probe Production Network [MLPCN]
NIH Chemical Genomics Center [NCGC]
PI: Bryan Roth and Bob Lefkowitz
The concept of biased agonism is an emerging concept of molecular pharmacology which proposes that seven transmembrane receptors (7TMRs) or G protein-coupled receptors (GPCRs), exist in multiple signaling conformations and complexes and that ligands (either agonists or antagonists) can induce signaling biased responses for distinct signal transduction cascades.
Furthermore, accumulating evidence over the last decade has drawn attention to a novel function of beta-arrestins as signal transducers that scaffold various signaling molecules upon activation of 7TMRs. […] This beta-arrestin-biased signaling presumably leads to distinct physiological outcomes from those by G protein activation.
Additionally, the active receptor conformations which […] on this beta-arrestin signaling are likely different from those activating G protein signaling
The goal of this screening project will be to discover and optimize novel beta-arrestin-biased ligands for beta2-AR signaling. A luminescent cell-based assay for beta2-AR-mediated agonism, known as the Tango assay, has been validated in which ligand binding of a recombinant beta2-AR and subsequent recruitment of a recombinant beta-arrestin lead to the release of the transcriptional activator tTA, which upregulates transcription of a tTA-responsive luciferase gene. […] Compounds were screened as a concentration-titration series that ranged from 46 microM to 0.6 nM.
NCGC Assay Protocol Summary:
Tango cells were dispensed into white, solid, tissue-culture-treated 1536-well plates at 1500 cells/well in DMEM, containing 1% fetal bovine serum (FBS). Then, 23 nL of compounds or DMSO were delivered to each well using a pin tool. Plates were incubated at 37 degrees C, 5% CO2 for 18 hr. Then 2.5 uL luminescent substrate mix (in-house prepared: 150 mM Tris-Cl, pH 7.6, 3 mM MgCl2, 1% Triton X-100, 5 mM DTT, 0.5 mM CoA, 0.15 mM ATP, 0.44 mM D-luciferin, final concentrations) was added to each well. Plates were then incubated for 15 minutes at room temperature, and subsequently measured on a ViewLux plate reader for luminescent signal using a clear filter with a 10 second exposure and 2x binning. The %Activity was determined from the corrected luminescence values.
Concentration-response curves were fitted to the signals arising from the resulting luminescence. The concentration-effect curves were then classified based on curve quality (r2), response magnitude and degree of measured activity, and compounds were subsequently categorized based on their curve class.
Keywords: biased agonism, beta2-AR, beta-arrestin, GPCR, 7TMR, Tango, luminescence, MLSMR, MLPCN, NIH Roadmap, qHTS, NCGC

activation, inactive:
CSCC[C@H](NC(=O)NC1CCCC1)C(=O)O 0.222%, Cc1cc(S(=O)(=O)c2cc3ccc(O)c(C)c3oc2=O)ccc1F 0.271%, Cc1ccccc1N1CCN(C2CCCN(C(=O)c3cn4c(C)cccc4n3)C2)CC1 (stereo not given) 0.177%, CCOC(=O)C1CCN(Cc2coc3ccc(Cl)cc3c2=O)CC1 -0.282%, Cc1cccc(C(=O)NNC(=O)CSc2nnc(C(C)C)n2C)c1 0.405%, C/C=C/C(=O)Nc1nnc(C(C)C)s1 0.101%, COc1ccc(OC)c(NC(=O)c2sc3nc(C)cc(C)c3c2N)c1 0.456%, Cc1nn(-c2ccccc2)c2sc(C(=O)N(Cc3ccco3)C(C)C(=O)NC(C)(C)C)cc12 (stereo not given) -0.496%, CCOC(=O)N/N=C1\CC(C)S(=O)(=O)c2ccc(Cl)cc21 (stereo not given) 0.455%, C=C1CCN([C@H](C(=O)NCc2cc(OC)c(OC)c(OC)c2)C(C)C)S(=O)(=O)c2ccccc21 0.37%, COc1cc(C2C3=C(CCCC3=O)OC3=C2C(=O)CCC3)ccc1OCC(=O)Nc1ccccc1 -0.63%, CCCCOC(=O)Nc1nccs1 0.2%, CCOC(=O)Cc1ncccc1C(=O)Nc1ccc(OC(F)(F)F)cc1 0.342%, CCn1c(CC(=O)Nc2ccc(C)cc2)nnc1SCC(=O)Nc1nc(C)cs1 -1.04%, O=C(NCCc1ccc(C(F)(F)F)cc1)c1ccc2c(c1)OCO2 0.112%, CCCCN=C1N/C(=C\c2ccco2)C(=O)N1c1ccccc1 0.239%, Cc1noc(C)c1C(=O)OCC(=O)N1CCN(S(=O)(=O)c2ccc3ccccc3c2)CC1 -0.677%, CN(c1cccc(NC(=O)c2ccc(CN3CCc4ccccc4C3)cc2)c1)S(C)(=O)=O -0.688%, COC(=O)c1ccc(-c2c(-c3ccccc3)ncc3cc(OC)c(OC)cc23)cc1 0.148%, COc1ccc(S(=O)(=O)N(C)CC(=O)N2CCCC2)cc1Cl -0.204%, COc1ccc(NC(=O)C2CCC(CNS(=O)(=O)c3csc(C(N)=O)c3)CC2)cc1OC (stereo not given) 0.217%, COc1ccc(OC)c(CNC(=O)c2cc(=O)[nH]c3ccc(S(=O)(=O)N4CCCC4)cc23)c1 0.0882%, COc1ccc(/C(O)=C2/C(=O)C(=O)N(CC3CCCO3)C2c2ccc(OC)c(OC)c2)cc1 (stereo not given) -0.248%, O=C1CSc2ccc(S(=O)(=O)NCc3ccccc3)cc2N1 0.128%, COC(=O)CN1C(=O)C(C)(C)Oc2ccc(C(=O)Nc3cccc(OC)c3)cc21 0.44%, O=S(=O)(O)CCN1CCOCC1 -0.0424%, CC(C)C[C@@H](NC(=O)[C@H]1CCCN1C(=O)Cc1ccccc1)C(N)=O (PhAc-[dP]-[dL]-NH2) 0.667%, Cc1nc2ccc(NC(=O)C3CCCCC3)cc2s1 -0.228%, Cc1ccc(CN2CCN(Cc3ccc(OCCO)cc3)CC2CCO)o1 (stereo not given) -0.418%, C[C@H](CO)N1C[C@H](C)[C@@H](CN(C)C(=O)Nc2ccc3c(c2)OCO3)Oc2c(cccc2N(C)C)C1=O -0.0114%, O=C(CN(Cc1ccccc1)C(=O)c1ccc2c(c1)OCCO2)NCc1ccc2c(c1)OCO2 -0.348%, O=S(=O)(NC1CCCCC1)c1ccc(F)c2ccccc12 -0.345%, CCOC(=O)Cn1c(O)c(N=NC(=O)CNC(=O)Cc2ccccc2)c2ccccc21 0.315%, CC1CCC(C(C)C)C(=O)/C1=C\c1ccc(NC(=O)CCC(=O)O)cc1 (stereo not given) -0.303%, CCCOc1ccc(-c2c(C(=O)N/N=C/c3ccco3)nnn2-c2nonc2N)cc1 -0.534%, NS(=O)(=O)c1cc2c(cc1Cl)NC(C(Cl)Cl)NS2(=O)=O (stereo not given) -0.908%, Cc1cc(Cl)ccc1NC(=S)N1CCC(C(N)=O)(N2CCCCC2)CC1 -0.676%, CCOC(=O)N1CCC(N(CCOC)C(=O)Nc2ccc(C)c(C)c2)CC1 -1.07%, COC(=O)[C@H](CC(C)C)NC(=O)N1CCCCC1C (stereo not given in full) -0.413%, CC(OC(=O)CN1C(=O)c2ccccc2C1=O)C(=O)c1ccccc1 (stereo not given) -0.0877%, COc1ccc(C(C)=O)cc1CN1C(=O)NC2(CCCCC2C)C1=O (stereo not given) -0.794%, O=C(Nc1ccccc1F)C1C2C=CC3(O2)C1C(=O)N(c1cccnc1)C3C(=O)NC1CCCCC1 (stereo not given) -0.119%, COc1ccc(OCC(=O)NCCc2ccc(S(N)(=O)=O)cc2)cc1 -0.147%, Cc1ccc(NC(=S)NCCc2ccc(Cl)cc2)c(C)c1 -0.056%, CCN1CCCC1CNC(=O)Cn1cnc2ccc(S(=O)(=O)N3CCC(C)CC3)cc2c1=O (stereo not given) -0.835%, O=C(COC(=O)Cc1ccc(Br)cc1)Nc1ccc(N2CCOCC2)cc1 0.283%, CCCn1c(C(Cc2ccccc2)NC(=O)COC)nc2ccccc21 (stereo not given) 0.278%, CC1(C)CC(N(Cc2ccccc2)C(=O)Cc2ccccc2)CCO1 (stereo not given) 0.0559%, NC1=NC2(CCCCC2)N(c2ccc(F)cc2F)C(N)=N1 0.0396%, C[C@H]1COC(=O)[C@H](CC(=O)OC(C)(C)C)C/C=C\C[C@@H](CC(=O)N[C@H](CO)Cc2ccccc2)C(=O)N1 -0.195%, Cc1ccc(NC(=O)CS(=O)CC(=O)N(c2ccccc2)C(C)C(=O)NC2CCCC2)cc1 (stereo not given) -0.262%, CCSc1nc2c(c(=O)[nH]1)C(c1cccnc1)C(C(=O)OC(C)C)=C(C)N2 (stereo not given) 2.44%, COc1ccc2c(c1)CCc1cn3ncc(C#N)c3nc1-2 -0.718%, O=C(Oc1ccc(Br)cc1C(=S)N1CCOCC1)c1cccc([N+](=O)[O-])c1 0.418%, C/C(=N\NC(=O)c1cc2c(s1)CCC(C)C2)c1cccnc1 (stereo not given) -0.278%, CCN(c1ccccc1)S(=O)(=O)c1ccc(C(=O)Nc2ccccc2OC)cc1 0.146%, Cc1ccccc1-n1nc(C)c2c1N=C1C(Cl)=CC(Cl)=CN1C2c1ccc(C(=O)O)cc1 (stereo not given) -0.645%, COc1cccc(N(CC(=O)NC2CCCC2)C(=O)CCCC(=O)Nc2ccccn2)c1 -0.143%, CC12C(=O)N(c3ccccc3)C(=O)C1C(c1ccccc1)N1CCCN12 (stereo not given) -0.468%, CC1(c2ccc(Cl)cc2Cl)NC(=O)N(CC(=O)Nc2cccnc2Cl)C1=O (stereo not given) 0.107%, CSc1nc2nc3c(c(=O)n2[nH]1)CCC3 0.387%, Cc1c(Cl)cccc1NC(=O)NCc1ccc(C)n1C 0.368%, CCCN1CCN(C(=O)Cn2ncc3ccccc32)CC1 -1.82%, CCn1ccnc1CN1CCCC(C(=O)c2ccc3c4c(cccc24)CC3)C1 (stereo not given) 7.21%, COCCn1c(SCC(=O)Nc2cc(OC)ccc2OC)nc2c(c1=O)SC(C)C2 (stereo not given) -0.395%
